In assay [1] the target is T1, Inhibitor of nuclear factor kappa-B kinase subunit epsilon (Homo sapiens) (UniProt Q14164).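 Note: reported values are averaged percent inhibition figures against human IKKε.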
T1 sequence (whole entry): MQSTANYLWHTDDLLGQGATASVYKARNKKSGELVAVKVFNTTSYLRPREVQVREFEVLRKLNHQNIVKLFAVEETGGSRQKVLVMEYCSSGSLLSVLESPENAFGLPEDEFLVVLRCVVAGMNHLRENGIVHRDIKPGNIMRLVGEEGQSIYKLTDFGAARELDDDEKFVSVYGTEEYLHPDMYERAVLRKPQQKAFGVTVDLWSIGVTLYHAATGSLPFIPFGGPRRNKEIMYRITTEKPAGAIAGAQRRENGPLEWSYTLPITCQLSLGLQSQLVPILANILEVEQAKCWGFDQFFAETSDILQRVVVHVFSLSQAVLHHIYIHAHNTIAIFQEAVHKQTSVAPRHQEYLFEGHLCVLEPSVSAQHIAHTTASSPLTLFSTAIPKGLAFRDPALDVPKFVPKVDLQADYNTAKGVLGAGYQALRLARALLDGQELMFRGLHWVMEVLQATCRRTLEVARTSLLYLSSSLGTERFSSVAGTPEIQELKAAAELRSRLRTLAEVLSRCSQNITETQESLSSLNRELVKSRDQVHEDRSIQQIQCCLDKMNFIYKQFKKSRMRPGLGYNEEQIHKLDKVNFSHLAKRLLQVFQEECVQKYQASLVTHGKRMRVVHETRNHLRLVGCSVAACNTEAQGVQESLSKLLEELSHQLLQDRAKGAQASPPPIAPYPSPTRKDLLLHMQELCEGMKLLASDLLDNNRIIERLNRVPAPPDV
The following applies: at 1 µM.

For assay [2], the target named is T2, Serine/threonine-protein kinase Nek1 (Homo sapiens) (UniProt Q96PY6).
T2 sequence (whole entry): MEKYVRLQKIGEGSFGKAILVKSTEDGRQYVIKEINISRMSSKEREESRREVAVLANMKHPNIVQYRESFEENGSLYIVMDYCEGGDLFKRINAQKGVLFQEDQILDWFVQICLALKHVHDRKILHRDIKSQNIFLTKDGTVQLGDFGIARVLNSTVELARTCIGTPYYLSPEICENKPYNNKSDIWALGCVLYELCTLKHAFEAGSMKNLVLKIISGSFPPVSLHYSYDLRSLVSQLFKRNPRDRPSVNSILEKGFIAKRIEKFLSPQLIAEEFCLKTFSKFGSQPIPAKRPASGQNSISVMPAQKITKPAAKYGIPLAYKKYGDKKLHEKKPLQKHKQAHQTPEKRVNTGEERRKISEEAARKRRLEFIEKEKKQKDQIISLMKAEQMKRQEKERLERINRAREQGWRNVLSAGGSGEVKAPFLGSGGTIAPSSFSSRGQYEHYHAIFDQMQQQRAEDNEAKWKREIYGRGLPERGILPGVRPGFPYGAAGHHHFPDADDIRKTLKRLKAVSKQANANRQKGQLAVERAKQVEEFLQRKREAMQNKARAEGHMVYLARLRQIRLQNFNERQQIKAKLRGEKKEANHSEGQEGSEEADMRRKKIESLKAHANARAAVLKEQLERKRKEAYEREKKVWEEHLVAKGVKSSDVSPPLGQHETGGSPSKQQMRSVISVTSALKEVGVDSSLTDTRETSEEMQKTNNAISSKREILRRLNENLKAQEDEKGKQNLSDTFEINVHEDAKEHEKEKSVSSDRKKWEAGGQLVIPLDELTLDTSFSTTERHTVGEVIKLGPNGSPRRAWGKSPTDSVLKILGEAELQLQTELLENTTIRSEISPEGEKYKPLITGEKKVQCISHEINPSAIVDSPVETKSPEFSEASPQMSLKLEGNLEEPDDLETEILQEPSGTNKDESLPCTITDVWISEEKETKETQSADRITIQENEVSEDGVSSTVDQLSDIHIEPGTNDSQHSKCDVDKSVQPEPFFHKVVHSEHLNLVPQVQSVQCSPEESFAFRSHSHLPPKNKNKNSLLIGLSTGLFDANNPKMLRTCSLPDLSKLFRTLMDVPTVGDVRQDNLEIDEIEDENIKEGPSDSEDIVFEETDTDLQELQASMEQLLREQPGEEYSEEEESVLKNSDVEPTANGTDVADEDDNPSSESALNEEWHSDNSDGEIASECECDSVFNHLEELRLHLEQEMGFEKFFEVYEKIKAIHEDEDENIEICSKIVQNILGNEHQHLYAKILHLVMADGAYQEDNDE
As to conditions: at 0.1 µM.

For assay [3], the target named is T2, Serine/threonine-protein kinase Nek1 (Homo sapiens). The following applies: at 1 µM.
For assay [4], the target named is T3, Serine/threonine-protein kinase Nek2 (Homo sapiens) (UniProt P51955).
T3 sequence (whole entry): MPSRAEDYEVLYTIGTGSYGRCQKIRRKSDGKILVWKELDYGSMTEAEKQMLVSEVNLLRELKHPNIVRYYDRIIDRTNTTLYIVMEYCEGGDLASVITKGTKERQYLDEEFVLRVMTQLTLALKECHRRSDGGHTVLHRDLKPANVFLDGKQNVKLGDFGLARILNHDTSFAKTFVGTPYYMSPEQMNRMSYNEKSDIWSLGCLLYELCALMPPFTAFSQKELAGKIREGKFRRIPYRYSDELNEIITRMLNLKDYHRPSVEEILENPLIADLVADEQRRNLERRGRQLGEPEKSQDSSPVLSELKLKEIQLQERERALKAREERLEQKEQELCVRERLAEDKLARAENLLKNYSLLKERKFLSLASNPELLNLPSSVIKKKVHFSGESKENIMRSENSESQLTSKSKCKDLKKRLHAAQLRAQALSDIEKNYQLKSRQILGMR
As to conditions: at 0.1 µM.

Assay [5] addresses T3, Serine/threonine-protein kinase Nek2 (Homo sapiens). As to conditions: at 1 µM.
For assay [6], the target named is Serine/threonine-protein kinase Nek6 (Homo sapiens) (UniProt Q9HC98). As to conditions: at 0.1 µM.
The target is the same in assay [7]. As to conditions: at 1 µM.
The target in assay [8] is Serine/threonine-protein kinase Nek7 (Homo sapiens) (UniProt Q8TDX7). The following applies: at 0.1 µM.
Assay [9] shares this target. As to conditions: at 1 µM.
Assay [10] deals with T4, Serine/threonine-protein kinase Nek9 (Homo sapiens) (UniProt Q8TD19).
T4 sequence (whole entry): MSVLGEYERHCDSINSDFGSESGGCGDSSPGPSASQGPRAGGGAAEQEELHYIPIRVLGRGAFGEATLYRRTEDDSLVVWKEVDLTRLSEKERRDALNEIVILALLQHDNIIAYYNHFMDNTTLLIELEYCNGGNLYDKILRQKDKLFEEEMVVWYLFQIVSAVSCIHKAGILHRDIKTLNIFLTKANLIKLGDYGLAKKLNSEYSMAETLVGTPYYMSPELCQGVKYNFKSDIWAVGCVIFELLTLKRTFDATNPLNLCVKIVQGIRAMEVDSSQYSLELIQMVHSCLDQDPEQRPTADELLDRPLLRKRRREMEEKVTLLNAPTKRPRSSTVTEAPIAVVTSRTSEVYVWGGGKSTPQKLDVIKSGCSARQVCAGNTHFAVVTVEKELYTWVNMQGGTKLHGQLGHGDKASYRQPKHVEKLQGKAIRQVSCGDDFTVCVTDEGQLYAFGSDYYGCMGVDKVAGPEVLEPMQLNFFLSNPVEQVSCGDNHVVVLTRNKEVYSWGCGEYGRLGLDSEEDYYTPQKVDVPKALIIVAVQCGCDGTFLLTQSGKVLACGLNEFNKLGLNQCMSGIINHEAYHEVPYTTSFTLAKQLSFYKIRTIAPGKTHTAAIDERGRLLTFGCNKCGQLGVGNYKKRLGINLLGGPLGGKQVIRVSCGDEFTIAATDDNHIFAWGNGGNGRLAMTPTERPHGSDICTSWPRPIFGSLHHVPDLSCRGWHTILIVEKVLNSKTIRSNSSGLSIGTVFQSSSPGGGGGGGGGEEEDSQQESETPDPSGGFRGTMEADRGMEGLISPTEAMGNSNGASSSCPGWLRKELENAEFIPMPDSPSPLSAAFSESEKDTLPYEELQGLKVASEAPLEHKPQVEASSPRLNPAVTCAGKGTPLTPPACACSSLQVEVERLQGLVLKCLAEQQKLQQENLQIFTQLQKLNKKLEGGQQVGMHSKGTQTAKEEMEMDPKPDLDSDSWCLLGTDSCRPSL
As to conditions: at 0.1 µM.

For assay [11], the target named is T4, Serine/threonine-protein kinase Nek9 (Homo sapiens). The following applies: at 1 µM.
Assay [12] has as its target Serine/threonine-protein kinase PLK1 (Homo sapiens) (UniProt P53350). As to conditions: at 0.1 µM.
Assay [13] has the same target. As to conditions: at 1 µM.
Assay [14] has as its target T5, Dual specificity protein kinase TTK (Homo sapiens) (UniProt P33981).
T5 sequence (whole entry): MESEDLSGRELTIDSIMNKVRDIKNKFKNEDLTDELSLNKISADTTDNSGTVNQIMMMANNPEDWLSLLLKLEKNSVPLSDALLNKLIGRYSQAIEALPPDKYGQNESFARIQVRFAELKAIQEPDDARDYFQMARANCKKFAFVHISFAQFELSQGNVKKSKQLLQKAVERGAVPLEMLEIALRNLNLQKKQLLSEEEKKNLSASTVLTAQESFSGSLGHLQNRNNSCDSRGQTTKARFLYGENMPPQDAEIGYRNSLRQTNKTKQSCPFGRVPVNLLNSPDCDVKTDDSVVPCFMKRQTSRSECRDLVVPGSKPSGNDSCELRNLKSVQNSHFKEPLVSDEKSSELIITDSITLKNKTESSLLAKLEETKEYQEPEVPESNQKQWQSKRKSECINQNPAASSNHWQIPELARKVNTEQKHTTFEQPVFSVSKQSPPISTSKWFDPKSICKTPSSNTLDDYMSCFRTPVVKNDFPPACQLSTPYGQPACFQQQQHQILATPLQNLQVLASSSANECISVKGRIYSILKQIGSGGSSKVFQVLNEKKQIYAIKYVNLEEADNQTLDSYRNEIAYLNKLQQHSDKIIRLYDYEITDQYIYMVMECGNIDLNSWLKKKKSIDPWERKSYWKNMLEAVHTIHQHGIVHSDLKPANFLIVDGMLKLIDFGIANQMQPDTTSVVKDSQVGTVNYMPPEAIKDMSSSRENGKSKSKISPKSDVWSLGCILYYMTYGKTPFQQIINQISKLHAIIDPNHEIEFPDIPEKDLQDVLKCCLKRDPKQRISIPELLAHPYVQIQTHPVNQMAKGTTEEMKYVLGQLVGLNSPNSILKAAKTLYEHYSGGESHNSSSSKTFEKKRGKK
As to conditions: at 0.1 µM.

Assay [15] deals with T6, Receptor-type tyrosine-protein kinase FLT3 (Homo sapiens), P36888 [D835Y].
T6 sequence (whole entry): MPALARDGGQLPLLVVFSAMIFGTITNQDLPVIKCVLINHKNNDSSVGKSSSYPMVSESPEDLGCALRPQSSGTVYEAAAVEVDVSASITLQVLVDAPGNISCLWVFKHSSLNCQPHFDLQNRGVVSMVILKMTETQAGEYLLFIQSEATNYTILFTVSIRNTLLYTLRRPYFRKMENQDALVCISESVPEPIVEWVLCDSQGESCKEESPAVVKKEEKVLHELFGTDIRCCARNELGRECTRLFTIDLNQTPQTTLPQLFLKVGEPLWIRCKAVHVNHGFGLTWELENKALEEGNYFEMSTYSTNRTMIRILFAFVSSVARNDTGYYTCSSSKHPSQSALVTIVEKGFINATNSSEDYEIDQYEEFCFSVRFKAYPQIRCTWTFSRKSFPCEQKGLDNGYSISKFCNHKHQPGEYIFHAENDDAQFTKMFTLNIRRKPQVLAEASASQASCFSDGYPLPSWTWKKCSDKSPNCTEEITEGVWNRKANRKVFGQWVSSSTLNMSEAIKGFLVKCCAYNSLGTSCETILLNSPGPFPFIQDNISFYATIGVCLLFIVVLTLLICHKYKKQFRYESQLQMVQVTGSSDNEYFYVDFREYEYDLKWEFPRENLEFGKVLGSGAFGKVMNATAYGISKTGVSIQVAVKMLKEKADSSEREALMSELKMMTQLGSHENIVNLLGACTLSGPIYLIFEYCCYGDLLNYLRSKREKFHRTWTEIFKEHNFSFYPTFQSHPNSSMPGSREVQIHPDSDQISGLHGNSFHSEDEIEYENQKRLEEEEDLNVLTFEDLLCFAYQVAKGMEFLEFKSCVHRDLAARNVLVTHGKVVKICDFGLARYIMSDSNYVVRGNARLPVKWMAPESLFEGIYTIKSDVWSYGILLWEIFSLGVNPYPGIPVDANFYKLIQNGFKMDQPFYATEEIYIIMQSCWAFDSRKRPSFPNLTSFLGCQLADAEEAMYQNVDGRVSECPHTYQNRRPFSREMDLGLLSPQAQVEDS
As to conditions: at 1 µM.

The target of assay [16] is Vascular endothelial growth factor receptor 3 (Homo sapiens) (UniProt P35916). As to conditions: at 0.1 µM.
For assay [17] the target is unchanged. As to conditions: at 1 µM.
For assay [18], the target named is Macrophage colony-stimulating factor 1 receptor (Homo sapiens) (UniProt P07333). The following applies: at 0.1 µM.
For assay [19] the target is unchanged. As to conditions: at 1 µM.
Assay [20] addresses Tyrosine-protein kinase Fyn (Homo sapiens) (UniProt P06241). As to conditions: at 0.1 µM.

Inhibition data for two compounds are collected here from ChEMBL document CHEMBL1961873, “Compounds: GSK PKIS; Assays: Nanosyn kinase panel” (2012).

Chain of Vascular endothelial growth factor receptor 3 (Homo sapiens) (P35916 whole entry): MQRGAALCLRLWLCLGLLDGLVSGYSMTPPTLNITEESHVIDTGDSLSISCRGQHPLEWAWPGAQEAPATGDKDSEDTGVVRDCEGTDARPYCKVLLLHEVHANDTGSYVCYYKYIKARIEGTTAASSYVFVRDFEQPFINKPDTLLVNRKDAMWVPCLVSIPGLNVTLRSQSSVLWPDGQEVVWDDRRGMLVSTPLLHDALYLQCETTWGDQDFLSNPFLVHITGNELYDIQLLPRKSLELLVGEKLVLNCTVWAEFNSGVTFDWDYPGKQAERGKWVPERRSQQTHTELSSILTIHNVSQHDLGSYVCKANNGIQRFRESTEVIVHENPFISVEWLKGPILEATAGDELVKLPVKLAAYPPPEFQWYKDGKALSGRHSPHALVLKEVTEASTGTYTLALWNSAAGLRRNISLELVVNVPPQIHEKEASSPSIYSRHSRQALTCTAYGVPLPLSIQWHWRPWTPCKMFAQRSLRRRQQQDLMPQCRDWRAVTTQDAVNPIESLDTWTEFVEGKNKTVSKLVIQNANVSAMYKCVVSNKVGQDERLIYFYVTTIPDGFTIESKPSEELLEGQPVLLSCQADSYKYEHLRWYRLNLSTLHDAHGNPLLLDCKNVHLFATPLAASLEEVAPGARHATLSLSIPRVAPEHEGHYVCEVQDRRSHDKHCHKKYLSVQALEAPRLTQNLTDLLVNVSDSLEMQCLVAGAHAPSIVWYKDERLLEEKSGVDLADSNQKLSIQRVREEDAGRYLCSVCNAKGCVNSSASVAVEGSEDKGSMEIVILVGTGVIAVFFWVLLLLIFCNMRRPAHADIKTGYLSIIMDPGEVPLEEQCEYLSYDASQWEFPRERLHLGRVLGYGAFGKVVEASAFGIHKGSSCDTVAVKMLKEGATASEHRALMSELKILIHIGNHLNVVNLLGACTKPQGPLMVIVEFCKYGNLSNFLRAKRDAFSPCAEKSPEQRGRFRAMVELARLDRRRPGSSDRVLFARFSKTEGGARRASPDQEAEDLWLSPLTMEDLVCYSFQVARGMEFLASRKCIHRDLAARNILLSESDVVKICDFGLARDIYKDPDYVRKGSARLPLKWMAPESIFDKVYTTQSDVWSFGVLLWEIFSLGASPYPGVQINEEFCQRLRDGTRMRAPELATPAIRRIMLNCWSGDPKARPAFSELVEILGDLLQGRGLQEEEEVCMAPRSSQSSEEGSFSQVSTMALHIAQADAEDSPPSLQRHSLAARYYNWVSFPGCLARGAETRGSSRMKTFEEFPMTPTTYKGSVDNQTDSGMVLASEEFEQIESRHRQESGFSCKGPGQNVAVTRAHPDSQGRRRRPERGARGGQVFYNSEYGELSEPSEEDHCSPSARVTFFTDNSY
Chain of Serine/threonine-protein kinase PLK1 (Homo sapiens) (P53350 whole entry): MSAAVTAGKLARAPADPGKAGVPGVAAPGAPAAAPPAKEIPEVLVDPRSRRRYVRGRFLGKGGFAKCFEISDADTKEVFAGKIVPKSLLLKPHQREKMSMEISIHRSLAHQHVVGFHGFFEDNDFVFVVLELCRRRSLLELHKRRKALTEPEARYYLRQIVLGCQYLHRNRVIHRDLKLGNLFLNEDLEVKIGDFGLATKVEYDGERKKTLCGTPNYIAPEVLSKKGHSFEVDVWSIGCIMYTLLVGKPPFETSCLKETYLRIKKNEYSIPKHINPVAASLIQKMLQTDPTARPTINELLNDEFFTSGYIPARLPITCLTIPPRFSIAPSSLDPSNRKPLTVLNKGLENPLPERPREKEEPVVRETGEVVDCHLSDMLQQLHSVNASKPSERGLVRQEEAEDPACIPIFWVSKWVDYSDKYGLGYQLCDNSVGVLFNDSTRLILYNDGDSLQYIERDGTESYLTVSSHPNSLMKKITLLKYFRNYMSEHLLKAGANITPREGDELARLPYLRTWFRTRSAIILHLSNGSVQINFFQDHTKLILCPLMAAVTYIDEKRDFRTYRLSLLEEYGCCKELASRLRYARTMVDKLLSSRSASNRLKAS
Chain of Macrophage colony-stimulating factor 1 receptor (Homo sapiens) (P07333 whole entry): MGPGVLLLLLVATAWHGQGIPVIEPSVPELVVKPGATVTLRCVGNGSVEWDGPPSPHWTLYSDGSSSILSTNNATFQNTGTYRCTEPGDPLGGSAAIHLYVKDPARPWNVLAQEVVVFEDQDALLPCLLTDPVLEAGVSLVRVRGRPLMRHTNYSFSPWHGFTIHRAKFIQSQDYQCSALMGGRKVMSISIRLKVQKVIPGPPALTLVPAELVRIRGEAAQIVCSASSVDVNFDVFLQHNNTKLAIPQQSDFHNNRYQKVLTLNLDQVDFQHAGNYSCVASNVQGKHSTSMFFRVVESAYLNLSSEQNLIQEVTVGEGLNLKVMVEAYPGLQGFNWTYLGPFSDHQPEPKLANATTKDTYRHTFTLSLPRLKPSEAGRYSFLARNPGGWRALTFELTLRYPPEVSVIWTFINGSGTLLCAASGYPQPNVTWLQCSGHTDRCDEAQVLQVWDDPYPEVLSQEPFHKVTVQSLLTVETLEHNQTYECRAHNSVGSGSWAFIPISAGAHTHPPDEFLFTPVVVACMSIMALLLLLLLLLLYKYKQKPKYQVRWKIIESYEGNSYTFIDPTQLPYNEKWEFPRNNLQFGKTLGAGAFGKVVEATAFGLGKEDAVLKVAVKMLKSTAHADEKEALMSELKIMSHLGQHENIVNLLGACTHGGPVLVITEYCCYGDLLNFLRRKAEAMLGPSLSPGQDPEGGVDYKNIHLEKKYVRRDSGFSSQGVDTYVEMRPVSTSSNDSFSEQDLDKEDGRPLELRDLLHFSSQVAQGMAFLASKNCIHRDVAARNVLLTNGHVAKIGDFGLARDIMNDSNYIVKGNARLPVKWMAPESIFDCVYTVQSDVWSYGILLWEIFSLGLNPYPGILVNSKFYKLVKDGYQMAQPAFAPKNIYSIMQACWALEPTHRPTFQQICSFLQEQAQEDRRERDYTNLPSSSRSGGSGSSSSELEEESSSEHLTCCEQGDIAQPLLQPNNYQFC
Chain of Serine/threonine-protein kinase Nek6 (Homo sapiens) (Q9HC98 whole entry): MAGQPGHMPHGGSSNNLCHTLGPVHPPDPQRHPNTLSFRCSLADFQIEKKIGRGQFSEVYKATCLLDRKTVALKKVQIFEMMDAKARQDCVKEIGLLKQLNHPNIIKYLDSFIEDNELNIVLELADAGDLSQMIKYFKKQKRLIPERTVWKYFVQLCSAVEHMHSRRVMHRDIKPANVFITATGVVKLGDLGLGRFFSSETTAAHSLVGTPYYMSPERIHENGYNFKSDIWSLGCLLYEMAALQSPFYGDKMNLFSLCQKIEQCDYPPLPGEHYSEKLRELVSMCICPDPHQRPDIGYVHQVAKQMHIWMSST
Chain of Serine/threonine-protein kinase Nek7 (Homo sapiens) (Q8TDX7 whole entry, looked up): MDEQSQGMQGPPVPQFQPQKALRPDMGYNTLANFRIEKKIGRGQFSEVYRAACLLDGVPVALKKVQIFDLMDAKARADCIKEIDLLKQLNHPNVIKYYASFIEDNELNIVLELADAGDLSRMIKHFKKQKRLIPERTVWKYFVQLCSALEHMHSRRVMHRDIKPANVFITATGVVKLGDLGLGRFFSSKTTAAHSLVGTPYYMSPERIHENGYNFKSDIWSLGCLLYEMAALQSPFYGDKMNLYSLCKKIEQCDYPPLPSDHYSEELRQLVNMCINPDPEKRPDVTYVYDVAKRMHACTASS
Chain of Tyrosine-protein kinase Fyn (Homo sapiens) (P06241 2-537 limits assumed): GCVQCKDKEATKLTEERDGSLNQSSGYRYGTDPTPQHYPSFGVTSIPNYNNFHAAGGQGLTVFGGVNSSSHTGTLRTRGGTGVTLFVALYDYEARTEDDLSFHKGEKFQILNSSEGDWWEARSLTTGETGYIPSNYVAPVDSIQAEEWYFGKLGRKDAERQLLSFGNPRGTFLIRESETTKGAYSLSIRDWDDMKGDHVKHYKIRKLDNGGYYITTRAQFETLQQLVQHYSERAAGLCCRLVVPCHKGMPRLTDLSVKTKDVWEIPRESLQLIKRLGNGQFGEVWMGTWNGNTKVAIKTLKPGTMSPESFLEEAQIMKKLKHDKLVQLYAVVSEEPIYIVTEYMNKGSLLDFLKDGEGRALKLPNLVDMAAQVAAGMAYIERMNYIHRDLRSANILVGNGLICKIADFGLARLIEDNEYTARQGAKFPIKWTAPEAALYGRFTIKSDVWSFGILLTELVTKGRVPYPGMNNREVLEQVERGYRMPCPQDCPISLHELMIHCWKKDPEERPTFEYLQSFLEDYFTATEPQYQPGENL

Take `Cc1ccc(NC(=O)CC2CC2)cc1-c1ccc(C(=O)NCC2CC2)cc1`: the inhibition in assay [1] came to 3.27%; in assay [2], 2.27%; in assay [3] it was 3.32%; in [4], 3.73%; in assay [5], 3.66%; in [6], 2.7%. Besides, the inhibition in assay [7] was found to be 0.33%; in assay [8] it was 4.87%; in assay [9], 4.36%; in [10] it was 5.37%; in [11] it was 7.42%; in [12], 3.49%. Besides, the inhibition in [13] was 1.97%; in assay [14] it was 5.15%; in [15] it was 0.64%; in [16], 0.87%; in assay [17], -0.77%; in assay [18], 2.08%. For the same compound, the inhibition is -0.55% in [19] and 1.7% in assay [20].
Take `Cc1ccc(Nc2ccnc(Nc3cccc(C(N)=O)c3)n2)cc1O`: the inhibition was 19.4% in assay [1]; 2.35% in [2]; 3.58% in assay [3]; 4% in [4]; 2.98% in assay [5]; 4.22% in assay [6]. Further, the inhibition was found to be 2.69% in assay [7]; 4.63% in [8]; 4.4% in [9]; 6.86% in assay [10]; 10.2% in assay [11]; 3.22% in assay [12]. The inhibition in [13] was determined as 6.17%; in assay [14], 5.91%; in [15], 86.1%; in assay [16], 64%; in assay [17] it was 95%; in assay [18], 12.7%. The inhibition in [19] was found to be 49.9%; in assay [20] it was 77.2%.
